Data on 93 molecules can be found in PubChem BioAssay AID1851 (National Center for Advancing Translational Sciences (NCATS), 2009).

The campaign covered roughly 16,000 compounds. About 4,000 (25%) were called active. Not shown: some 26% with an inconclusive outcome. Calls come from the whole dose curve; as a rule, active = well fitted curve in the direction sought with a large enough effect; inconclusive = small, poorly fitted or top-dose-only effect, or effect the other way; inactive = no such curve, though single readings can be large or run the other way. These entries were drawn from the full list.
% is set by controls: 0 for no effect and ±100 for the full control effect.

Cytochrome P450 2C9 (Homo sapiens), sequence (P11712 whole entry, looked up): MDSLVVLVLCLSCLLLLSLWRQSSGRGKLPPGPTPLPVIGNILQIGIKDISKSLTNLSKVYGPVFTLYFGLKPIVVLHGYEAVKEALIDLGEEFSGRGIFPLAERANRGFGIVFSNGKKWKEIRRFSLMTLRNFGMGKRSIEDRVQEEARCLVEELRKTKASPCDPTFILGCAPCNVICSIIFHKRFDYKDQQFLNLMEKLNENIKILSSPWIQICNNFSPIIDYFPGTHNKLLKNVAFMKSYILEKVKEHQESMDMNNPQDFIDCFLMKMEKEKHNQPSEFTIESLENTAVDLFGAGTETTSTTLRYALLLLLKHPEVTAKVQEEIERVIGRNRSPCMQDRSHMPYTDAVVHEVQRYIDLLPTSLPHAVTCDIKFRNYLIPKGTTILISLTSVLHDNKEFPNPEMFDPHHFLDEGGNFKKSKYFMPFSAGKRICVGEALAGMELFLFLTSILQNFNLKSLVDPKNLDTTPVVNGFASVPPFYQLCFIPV

This experiment has as its target Cytochrome P450 2C9 (Homo sapiens) (UniProt P11712). In words: Cytochrome panel assay with activity outcomes. Conditions: recombinant CYP, pro-luciferin dealkylation, luminescence, p450-cyp2c9; series mostly up to 57.1 µM.
On to `Cn1cccc1C(=O)N1CCC2(CCN(C(=O)Nc3cccc(F)c3)CC2)CC1`, for which the AC50 result is “inactive”.
Still for that read-out and setting: under `C[C@@H]1O[C@H](O[C@@H]2[C@@H](Oc3cc(O)c4c(c3)O[C@H](c3ccc(O)cc3)CC4=O)O[C@@H](CO)[C@@H](O)[C@H]2O)[C@@H](O)[C@H](O)[C@@H]1O` stands “inactive”; under `COc1ccc(CCN2C(=O)C(O)=C(C(=O)c3ccco3)C2c2cccs2)cc1OC` (stereo not drawn), 1.41 µM (active).
`COc1ccc2cc3[n+](cc2c1OC)CCc1cc2c(cc1-3)OCO2`: the AC50 result is “inactive”.
With `O=c1[nH]c(=S)c2[nH]c(=O)n(-c3ccccc3)c2[nH]1`, the activity, negative = inhibition was -16.7% [at 11.4 µM] (inactive).
As to `O=C1CC[C@H](NC(=O)c2ccccc2)C(=O)N1`, the activity, negative = inhibition was 5.14% [at 11.4 µM] (inactive).
Take `CCC(=O)N(Cc1ccco1)c1nc(-c2ccccc2)cs1`: the AC50 was 2.51 µM (active).
As to `CCCn1cnc2c(SCC(=O)O)nc(N)nc21`, the activity, negative = inhibition is 3.25% [at 11.4 µM] (inactive).
In the case of `CN(Cc1ccco1)c1cc(-c2ccoc2)ncn1`, the activity, negative = inhibition was -1.76% [at 2.29 µM] (inactive).
`O=C(NCc1ccccc1)C(c1ccc(F)cc1)N(Cc1ccco1)C(=O)c1ccccn1` (stereo not drawn): the AC50 is 15.8 µM (active).
Same read-out and setting: under `O=C(NCCc1ccccc1)N1c2ccccc2Sc2ccccc21` stands 12.6 µM (active).
The same measure, in the same setting: under `CN(c1ccccc1)c1ccc(/C=c2\s/c(=C(/C#N)C(=O)C(C)(C)C)n(Cc3ccco3)c2=O)cc1` stands 3.55 µM (active); under `CN(C)c1ncc2nc(-c3ccccc3)c(=O)n(C)c2n1`, 10 µM (active).
Regarding `Cc1ccc(=O)n(-c2ccccc2)c1`, the AC50 entry is “inactive”.
Same read-out and setting: under `COc1ccccc1CNc1ncnc2ccc(-c3ccccc3OC)cc12` stands 0.794 µM (active); under `O=C(CN1C(=O)NC2(CCCC2)C1=O)NCCC1=CCCCC1`, “inactive”.
Take `CN(Cc1ccco1)c1ccnc(-c2ccoc2)n1`: the activity, negative = inhibition is 27.8% [at 2.29 µM] (inactive).
The same measure, in the same setting: for `O=C1[C@@H]2[C@H]3[C@H](O)[C@H](O)C/C(=N/OCc4ccccc4)[C@H]3CC[C@H]2C(=O)N1c1ccc(F)cc1F` the value was 12.6% [at 11.4 µM] (inactive).
For `C=CCc1ccccc1OC[C@H](O)CNC(C)C`, the AC50 entry is “inactive”.
On the same count and under the same terms, for `O=c1c(-c2cc(F)cc(F)c2)nc2cnc(N3CCOCC3)nc2n1-c1ccccc1` the value was “inactive”; for `COc1cc2c3c(c1OC)C1(C=CC(=O)C=C1)CC3N(C(=O)c1ccccc1)CC2` (stereo not drawn), 3.16 µM (active).
As for `O=C(CSC1=NCCN1)Nc1ccccc1`, the activity, negative = inhibition is 2.48% [at 11.4 µM] (inactive).
In the case of `CC1(C)OC(=O)N(Cc2ccco2)C1(C)O` (stereo not drawn), the AC50 result is “inactive”.
Same read-out and setting: for `CCC(C)NC(=O)c1cnn2c(C)c3c(nc12)CCCC3` (stereo not drawn) the value was “inactive”.
For the molecule `CN(CCO)c1cc(Sc2nc3ccccc3s2)c2nonc2c1[N+](=O)[O-]`, the AC50 is 3.55 µM (active).
The same measure, in the same setting: for `Cc1ccc(N(C(=O)c2csnn2)C(C(=O)NC(C)(C)C)c2cccs2)cc1` (stereo not drawn) the value was “inactive”; for `CCC(C)(C)NC(=O)c1ccc2c(c1)N(CC(=O)OC)C(=O)C(C)(C)O2`, 28.2 µM (active); for `CC1=C(C(N)=O)C(c2cccs2)n2nc(-c3cccc(Cl)c3)nc2N1` (stereo not drawn), 12.6 µM (active).
Same read-out and setting: for `COc1ccc2[nH]cc(CCNc3ncncc3-c3ccccc3C(F)(F)F)c2c1` the value was 0.1 µM (active); for `O=C(c1cnccn1)N1CCC2(CC1)CCN(c1ccccc1)CC2`, “inactive”.
On the same count and under the same terms, for `CCOc1ccc(CNC(=O)C2CC(=O)N(C3CCCC3)C2)cc1OC` (stereo not drawn) the value was “inactive”; for `O=C(O)c1cc(=O)cc(C(=O)O)[nH]1`, “inactive”.
As for `Cc1ccc2nc(-c3ccccc3)cc(C(=O)NCCCn3ccnc3)c2c1`, the AC50 was 0.1 µM (active).
The same measure, in the same setting: under `O=c1c2c(n3cnnc3n1-c1ccccc1)-c1ccccc1CC21CCCCC1` stands “inactive”.
With `CSc1ccc(CNc2ccc(Cl)cc2)cc1`, the AC50 was 6.31 µM (active).
As for `COc1cccc(-c2ccc3ncnc(NCc4cnc(C)cn4)c3c2)c1`, the activity, negative = inhibition is -22.3% [at 2.29 µM] (inactive).
For the molecule `O=C(NC[C@@H](O)CO)c1c(I)c(C(=O)NC[C@@H](O)CO)c(I)c(N(CCO)C(=O)CO)c1I`, the activity, negative = inhibition was 16.1% [at 25.6 µM] (inactive).
`O=C1[C@H]2[C@H]3[C@H](O)[C@H](O)C/C(=N/OC[C@@H](O)COCc4ccco4)[C@@H]3CC[C@@H]2C(=O)N1C[C@@H]1CCCO1`: the activity, negative = inhibition was 39.3% [at 11.4 µM] (inactive).
Consider `C[C@@]12CC(=O)[C@@H]3[C@@H](CCC4=CC(=O)CC[C@]43C)[C@@H]1CC=C2CC(=O)O`, for which the activity, negative = inhibition is 4.34% [at 11.4 µM] (inactive).
As for `CCCNS(=O)(=O)c1ccc(OCC(=O)OC)cc1`, the AC50 was 7.08 µM (active).
Same read-out and setting: for `COc1ccccc1NC(=O)COC(=O)c1ccc(S(=O)(=O)NCc2ccco2)cc1` the value was 0.398 µM (active); for `Cc1ccc(-c2cc(C(F)F)n3ncc(C(=O)Nc4c(C)nn(Cc5c(Cl)cccc5Cl)c4C)c3n2)cc1`, 1 µM (active).
Same read-out and setting: under `CCCC[C@H]1C[C@@H]1[C@@H]1N(P(=O)(c2ccccc2)c2ccccc2)C[C@@](O)(c2ccccc2)CC12CC2` stands “inactive”.
Still for that read-out and setting: for `Cc1c(NC(=O)C23CC4CC(CC(C)(C4)C2)C3)c(=O)n(-c2ccccc2)n1C` the value was “inactive”.
As to `COc1ccc(-c2nc3cnc(N4CCOCC4)nc3n(CCc3ccccc3)c2=O)cc1`, the AC50 result was “inactive”.
Same read-out and setting: for `COc1ccc(C(=O)N2CCC3(CC2)CN(C(=O)Nc2cccc(C#N)c2)C3)cc1` the value was “inactive”.
Take `CN(C)c1ccc(N=C/C=C2\N(C)c3ccccc3C2(C)C)cc1`: the AC50 entry was “inactive”.
The same measure, in the same setting: under `COc1ccc2c(c1OC)C(=O)OC2Nc1ncccc1C` (stereo not drawn) stands “inactive”.
The same measure, in the same setting: under `Cc1nn(C)cc1C(C(=O)NC1CCCCC1)N(C(=O)Cc1cccs1)c1ccc(C(C)C)cc1` (stereo not drawn) stands 25.1 µM (active); under `COc1cccc(NC(=S)NN2CCN(C)CC2)c1`, “inactive”; under `CCCS(=O)(=O)N1CCCC(C(=O)NCCCN2CCN(c3ccc(F)cc3)CC2)C1` (stereo not drawn), “inactive”.
`CC(C)CN1CCC2(CC1)CCN(C(=O)c1cccn1C)CC2`: the AC50 entry was “inactive”.
On the same count and under the same terms, under `CCOC(=O)C[n+]1c(C)sc2ccc(OC)cc21` stands 14.1 µM (active).
The same measure, in the same setting: for `COC(=O)[C@@]1(Cc2ccc(F)cc2)[C@H]2c3cc(C(=O)N(C)C)n(CCCNc4ccc(C(F)(F)F)cc4Cl)c3C[C@H]2CN1C(=O)c1ccccc1` the value was 20 µM (active); for `Cn1c(=O)[nH]c(=O)c2c1nc(CN1CCOCC1)n2Cc1ccccc1`, “inactive”.
Same read-out and setting: for `O=c1[nH]c(=O)n([C@@H]2C[C@H](O)[C@H](CO)O2)cc1C(F)(F)F` the value was “inactive”; for `Nc1ncnc2c1c(-c1ccc(Oc3ccccc3)cc1)cn2C1CCCC1`, 31.6 µM (active); for `CC1=C(C)/C(=N\OC(=O)/C=C/c2ccccc2)C=CC1=O`, “inactive”.
Turning to `COc1ccc2nc(NC(=O)CSc3nnc(C)s3)sc2c1`, the AC50 result was “inactive”.
Turning to `O=C(O)[C@H](CCc1ccccn1)c1ccccc1`, the activity, negative = inhibition was -5.61% [at 11.4 µM] (inactive).
Consider `COC(=O)c1ccc(CSc2nc3cc(Cl)ccc3s2)o1`, for which the AC50 was 3.55 µM (active).
Still for that read-out and setting: for `CC(=O)Nc1ccc(S(=O)(=O)N2CCC(N(C)CCC(C)C)CC2)cc1` the value was “inactive”; for `CCn1c(C)nc2cc(S(=O)(=O)C(F)F)ccc21`, “inactive”.
Still for that read-out and setting: under `Cc1nnc(-c2cnn(-c3ccccc3)c2N)n1Cc1ccc(F)cc1` stands 15.8 µM (active); under `COc1cccc(Nc2ncc3ncc(=O)n(CCC#N)c3n2)c1`, “inactive”; under `O=C(O)C1=CC(=C(c2ccc(O)c(C(=O)O)c2)c2ccc(O)c(C(=O)O)c2)C=CC1=O`, 15.8 µM (active).
On the same count and under the same terms, under `Cc1cc(NC(=O)CSc2n[nH]c(-c3cccs3)n2)no1` stands 12.6 µM (active); under `COc1ccc([C@@H]2Sc3ccccc3N(CCN(C)C)C(=O)[C@@H]2OC(C)=O)cc1`, “inactive”; under `O=C1CCCc2ccccc2N1Cc1cccc(Cl)c1`, 5.01 µM (active).
As for `O=C1NC(=O)[C@@](Cc2ccccc2)(c2cccnc2)N1`, the activity, negative = inhibition is -6.71% [at 11.4 µM] (inactive).
For `CNc1ncncc1-c1ccc(C(=O)N(C)C)cc1`, the activity, negative = inhibition was -6.73% [at 2.29 µM] (inactive).
Same read-out and setting: for `CC(=O)OC[C@@H]1O[C@@H](O/N=C2/C[C@@H](O)[C@@H](O)[C@@H]3[C@@H]4C(=O)N([C@@H](C)c5ccccc5)C(=O)[C@H]4CC[C@H]23)[C@H](OC(C)=O)[C@H](OC(C)=O)[C@@H]1OC(C)=O` the value was 10.5% [at 11.4 µM] (inactive).
Regarding `CN(c1ccc(C(=O)NC2CC3CCC2C3)cc1)S(C)(=O)=O` (stereo not drawn), the AC50 result was “inactive”.
Still for that read-out and setting: for `O=C(CSc1nc2ccccc2s1)N1c2ccccc2Sc2ccc(C(F)(F)F)cc21` the value was 3.55 µM (active); for `O=C(Nc1cccc(F)c1)N1CCCC2(CCN(C(=O)c3cc(C(F)(F)F)cc(C(F)(F)F)c3)CC2)C1`, “inactive”.
In the case of `COc1cc(C)cc2c(-c3c(O)cc(O)c4c3C[C@H](C)N[C@@H]4C)cc(-c3cc(-c4c(O)cc(O)c5c4C[C@H](C)N[C@@H]5C)c4cc(C)cc(OC)c4c3O)c(O)c12`, the activity, negative = inhibition was -22.5% [at 11.4 µM] (inactive).
On to `CC1CCC(C(=O)O)([C@H](Br)C(=O)O)CC1` (stereo partly drawn), for which the activity, negative = inhibition is -6.22% [at 11.4 µM] (inactive).
`O=c1c(Oc2ccccc2Br)c(C(F)(F)F)oc2c(CN3CCCC3)c(O)ccc12`: the AC50 result is “inactive”.
On the same count and under the same terms, for `CCOC(=O)CN1C(=O)Nc2ccc(Br)cc2C1c1ccccc1` (stereo not drawn) the value was 6.31 µM (active); for `C[C@@]1(C(NC(=O)c2cccs2)c2ccc(-c3ccccc3)cc2)C[C@H]1C1CCCCC1` (stereo partly drawn), “inactive”.
On to `CCOC(=O)CNc1c(-c2ccccc2)nc2ccc(Cl)cn12`, for which the AC50 is 2.82 µM (active).
As to `COC(=O)CCSc1cc([N+](=O)[O-])cc2c1c(C1OCCS1)nn2-c1ccccc1` (stereo not drawn), the AC50 was 10 µM (active).
Regarding `N#Cc1c(NC(=O)CCN2C(=O)c3ccccc3C2=O)oc(-c2ccccc2)c1-c1ccccc1`, the AC50 was 0.398 µM (active).
Take `CN(C)Cc1ccccc1-c1ccc2ncnc(NC3CCNCC3)c2c1`: the activity, negative = inhibition is 7.8% [at 2.29 µM] (inactive).
In the case of `O=S(=O)(c1cccc2nsnc12)N1CCCC1`, the AC50 is 3.55 µM (active).
Consider `CC(C)CNC(=O)c1ccc(COc2ccc(Cl)cc2Cl)o1`, for which the AC50 is 3.55 µM (active).
On the same count and under the same terms, under `COc1ccc(CNn2c(C)nc3ccccc3c2=O)cc1` stands 5.62 µM (active); under `COc1ncc2nc(-c3cccs3)c(=O)n(-c3ccccc3)c2n1`, “inactive”.
As to `CC(=O)NC(CCS(C)(=O)=O)C(=O)Nc1c(F)cccc1F` (stereo not drawn), the AC50 entry is “inactive”.
As for `N#C/C(=C\c1ccc(Oc2ccc(C(F)(F)F)cc2[N+](=O)[O-])cc1)c1nc2ccccc2[nH]1`, the AC50 is 3.98 µM (active).
The same measure, in the same setting: for `CCOC(=O)C1(C(=O)O)NC(=O)CC1c1ccccc1` (stereo not drawn) the value was “inactive”.
As for `C=C(C)[C@@H]1CC=C(C(=O)O)CC1`, the AC50 entry was “inactive”.
Turning to `CSc1ccc(NC(=O)Nc2cc(C)ccn2)cc1`, the activity, negative = inhibition is -15.6% [at 11.4 µM] (inactive).

In general, AC50 refers to the midpoint of the concentration-response curve, whichever way the signal moves.
